This is an account of results in PubChem BioAssay (NCI).

Test [1] can be described thus: NCI Yeast Anticancer Drug Screen. Data for the rad50 strain (AID 155).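 Note: 0% = growth of vehicle-only cultures of the same strain.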 The note with it: S. cerevisiae rad50 strain growth inhibition, active compounds read high; at 50.0 µM unless noted. A digest of the protocol:
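Compounds were tested on a yeast strain with an engineered DNA damage repair alteration; the reported value is growth inhibition normalised to vehicle treatment.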

A short description of test [2]: NCI Yeast Anticancer Drug Screen. Data for the mec2-1 strain (AID 157). Conditions: S. cerevisiae mec2-1 strain, active compounds read high; at 50.0 µM unless noted. The method, boiled down:
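Compounds were applied to mec2-1 yeast cells. Their growth was then compared with that of vehicle-treated cultures to give growth inhibition.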

Test [3] can be described thus: NCI Yeast Anticancer Drug Screen. Data for the sgs1 mgt1 strain (AID 161).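 Note: 0% = growth of cultures given vehicle only.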 Conditions: S. cerevisiae sgs1 mgt1 strain, active compounds read high; at 50.0 µM unless noted. A digest of the protocol: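 Growth of a repair-deficient yeast mutant was monitored after compound treatment and expressed as inhibition relative to vehicle-treated cultures.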
The nature of test [4]: NCI Yeast Anticancer Drug Screen. Data for the cln2 rad14 strain (AID 165).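 Note: 0% = growth equal to vehicle treated cultures.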 The note with it: S. cerevisiae cln2 rad14 strain, active compounds read high; at 50.0 µM unless noted. A digest of the protocol: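 Strain: cln2 rad14 yeast, altered in cell cycle control and DNA damage repair. Read-out: growth inhibition vs vehicle.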
Test [5] in a line: NCI Yeast Anticancer Drug Screen. Data for the bub3 strain (AID 167). The note with it: S. cerevisiae bub3 mutant strain, active compounds read high; at 50.0 µM unless noted. The method, boiled down:
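Growth of a checkpoint-deficient yeast mutant is measured after compound exposure. Values represent inhibition relative to vehicle.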

Test [6] can be described thus: NCI Yeast Anticancer Drug Screen. Data for the mlh1 rad18 strain (AID 175). Conditions: S. cerevisiae mlh1 rad18 strain growth inhibition, active compounds read high; at 50.0 µM unless noted. A digest of the protocol: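 A repair-deficient yeast strain is exposed to test compound, and growth is scored relative to vehicle-treated controls.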

Molecules are shown by their SMILES. Where “and” joins values, the source holds several entries; their conditions need not be identical. Equal values may be shown once. This is part of a sample that, as a whole, favours compounds with a hit. Of some 79,000 tested, about 15% had one in any assay. Unmarked numbers belong to inactive results. Calls of active or inactive are those of the source. Cut-off read from the data, not from the text of the source: active = growth inhibition above about 70%; inactive = the rest.

As for `CC(C)C(C=O)C(O)(C(F)(F)F)C(F)(F)F` (stereo not drawn), the growth inhibition is 2.3% in test [1]; -2.8% in test [2]; -30.6% in test [3]; 13.3% in test [4]; 22.3% in test [5]; 0.5% in test [6].

Consider `O=C(NC(CSC(c1ccccc1)(c1ccccc1)c1ccccc1)C(=O)O)OC(c1ccccc1)c1ccccc1` (stereo not drawn), for which the growth inhibition is 91.5% (active) in test [1]; 95.6% (active) in test [2]; 96.5% (active) in test [3]; 89% (active) in test [4]; 89.5% (active) in test [5]; 96.5% (active) in test [6].

In the case of `c1ccc(C2(c3ccc(C4(c5ccccc5)Oc5ccccc5S4)[nH]3)Oc3ccccc3S2)cc1` (stereo not drawn), the growth inhibition in test [1] was 20.4%; in test [2] it was -12.2%; in test [3] it was -4.4%; in test [4] it was 11.6%; in test [5] it was -16.7%; in test [6] it was 20.2%.

Regarding `CC(C)c1cccc(C(C)C)c1NC(=O)C(=O)Cc1nc2ccc([N+](=O)[O-])cc2[nH]c1=O`, the growth inhibition in test [1] is 26.6%; in test [2] it was 19.6%; in test [3], 34.6%; in test [4], 25.3%; in test [5], 24.6%; in test [6], 40.8%.

Consider `O=c1[nH]c2ccc([N+](=O)[O-])cc2nc1/C(=N/Nc1ccccc1)C(O)c1ccco1` (stereo not drawn), for which the growth inhibition in test [1] was -4.6%; in test [2], -9.1%; in test [3], -12.8%; in test [4], 6%; in test [5], -10.6%; in test [6], 12.9%.

In the case of `COC(=O)c1cc(NC(=O)Nc2cc(C(F)(F)F)ccc2Cl)cc(C(=O)OC)c1`, the growth inhibition in test [1] is -24.2%; in test [2] it was -32%; in test [3], -9.65%; in test [4] it was -22.9%; in test [5], -0.55%; in test [6], -38.2%.

Take `O=C(OC1C2C=COC(OC3OC(CO)C(O)C(O)C3O)C2C2(CO)OC12)c1ccc(O)cc1` (stereo not drawn): the growth inhibition was -0.15% in test [1]; -6.45% in test [2]; 17.8% in test [3]; 18.6% in test [4]; 1.8% in test [5]; -11.6% in test [6].

In the case of `O=c1[nH]c(C(F)(F)F)c([N+](=O)[O-])c(=O)[nH]1`, the growth inhibition is -40.9% in test [1]; -22.4% in test [2]; 1.6% in test [3]; -26.4% in test [4]; -1.9% in test [5]; -4.7% in test [6].

As to `CC(C)C(=O)/C=C/c1ccc(Cl)cc1`, the growth inhibition in test [1] is 0.95% and -1.3%; in test [2], -18.9% and -16.6%; in test [3] it was -16.1% and -10.2%; in test [4], -66.7% and -44.9%; in test [5], -0.75% and -28.1%; in test [6], -16.9% and -8.65%.

`Cc1ccc([N+](=O)[O-])cc1NC(=O)N(Cc1ccccc1)Cc1ccccc1`: the growth inhibition is 8.7% in test [1]; 1.5% in test [2]; 10.8% in test [3]; 9.4% in test [4]; 17.3% in test [5]; -0.05% in test [6].

In the case of `CCOP(=O)(OCC)C(C)(CC)N/C(=N/C(NC(C)=O)(C(F)(F)F)C(F)(F)F)NC1=NC(C(F)(F)F)(C(F)(F)F)N=C(C(F)(F)F)O1` (stereo not drawn), the growth inhibition was 1.65% in test [1]; 4.65% in test [2]; -26.8% in test [3]; 5.3% in test [4]; -3.1% in test [5]; -34.1% in test [6].

`O=C(CSS(=O)(=O)O)Nc1ccccc1`: the growth inhibition was 17.6% in test [1]; -0.65% in test [2]; 7.5% in test [3]; 14.6% in test [4]; 9.65% in test [5]; -8.05% in test [6].

On to `c1ccc2c(c1)ncn2Sn1cnc2ccccc21`, for which the growth inhibition was 1.8% and 2.7% in test [1]; 16.9% and -0.1% in test [2]; 3.8% and -3.35% in test [3]; -12.4% and 15.5% in test [4]; 2.95% and 11.1% in test [5]; 6.9% and 20.9% in test [6].

In the case of `Cc1ccc(Cl)c(NC(=O)Nc2ccccc2Cl)c1`, the growth inhibition is -3.7% in test [1]; 3.65% in test [2]; -7.2% in test [3]; -15.2% in test [4]; -2.5% in test [5]; 20.4% in test [6].

In the case of `O=C(Nc1ccc(Cl)cc1)C(Cl)C(Cl)c1ccc(Cl)cc1` (stereo not drawn), the growth inhibition was -15.6% in test [1]; -6.3% in test [2]; -7.65% in test [3]; -22.4% in test [4]; 9.05% in test [5]; -23.1% in test [6].

As for `O=C(OCc1ccccc1)C1CCN1C(c1ccccc1)c1ccccc1` (stereo not drawn), the growth inhibition in test [1] is 7.85%; in test [2], 13.5%; in test [3], 5.5%; in test [4], -25.6%; in test [5], 11.2%; in test [6], -7.8%.

On to `NC(N)=N/N=C(\c1ccc(C(F)(F)F)cc1)c1ccc(Cl)c(Cl)c1`, for which the growth inhibition is 99.5% (active) in test [1]; 99.5% (active) in test [2]; 99.7% (active) in test [3]; 99.2% (active) in test [4]; 99.3% (active) in test [5]; 99.7% (active) in test [6].

Consider `Clc1ccc2c(c1)C(=P(c1ccccc1)(c1ccccc1)c1ccccc1)c1cc(Cl)cc(Cl)c1-2`, for which the growth inhibition is 83.7% (active) in test [1]; 52.6% in test [2]; 66.8% in test [3]; 50.6% in test [4]; 39.3% in test [5]; 64.6% in test [6].

In the case of `Nc1nc(N)c2ncn(Cc3ccccc3)c2n1`, the growth inhibition is -41.2% in test [1]; -34.4% in test [2]; -9.95% in test [3]; -14.1% in test [4]; -16.1% in test [5]; -13.9% in test [6].

On to `COc1ccc(CCC(=O)c2ccc(N)cc2)cc1`, for which the growth inhibition in test [1] is -22.1%; in test [2] it was -16.4%; in test [3] it was -0.65%; in test [4], -11.5%; in test [5], -3.75%; in test [6], -22.3%.

Consider `CCCCOC(c1ccccc1)c1ccccc1`, for which the growth inhibition is -19.8% in test [1]; -18.6% in test [2]; -11.8% in test [3]; -17.8% in test [4]; -4.25% in test [5]; 1.95% in test [6].

In the case of `O=C(O)CCCC1CCC(=O)CC1`, the growth inhibition was -0.4% in test [1]; -7.55% in test [2]; -8.1% in test [3]; -24.4% in test [4]; 0.5% in test [5]; 3.35% in test [6].

For `c1ccc2nc3c(cc2c1)c1c(c2ccccc23)CCCC1`, the growth inhibition is 11.2% in test [1]; -10.5% in test [2]; 20.4% in test [3]; -25.4% in test [4]; -14.6% in test [5]; 22.9% in test [6].

With `CSc1ccc2nncc(SC)c2c1`, the growth inhibition is 64.2% in test [1]; 7.05% in test [2]; 12.9% in test [3]; 40.1% in test [4]; 18% in test [5]; 40.9% in test [6].

`CCOC(=N)C1(O)CCCCC1`: the growth inhibition in test [1] was -9.05%; in test [2], -6.75%; in test [3], -13.4%; in test [4] it was -5.1%; in test [5], -3.8%; in test [6], 23.6%.

For the compound `CCCCCCCCCCCCC`, the growth inhibition in test [1] is -36.4%; in test [2], -45.8%; in test [3] it was -18.2%; in test [4] it was 3.7%; in test [5] it was -50%; in test [6] it was -20.9%.

For `O=C(c1ccccc1)c1ccc2c(c1)N=C(c1ccc(Cl)c(Cl)c1)CC(c1ccc3ccccc3c1)N2` (stereo not drawn), the growth inhibition in test [1] is 22.2%; in test [2] it was 15.4%; in test [3], -7%; in test [4], -33.5%; in test [5] it was -3.6%; in test [6], 16.6%.

For the compound `CCN(CC)c1ccc(/C=N/Nc2cc(C)nc3ccc(C4CCCCC4)cc23)cc1`, the growth inhibition in test [1] was 25.8%; in test [2] it was 4.3%; in test [3] it was 21.1%; in test [4], 3.15%; in test [5] it was -2.35%; in test [6], 44.9%.

Turning to `O=C1/C(=N\[O-])C(S(=O)(=O)[O-])=Cc2cc(S(=O)(=O)[O-])cc(O)c21.O=C1/C(=N\[O-])C(S(=O)(=O)[O-])=Cc2cc(S(=O)(=O)[O-])cc(O)c21.[Cu+2]`, the growth inhibition in test [1] is -1.8%; in test [2], 8.1%; in test [3] it was -0.65%; in test [4], -11.7%; in test [5] it was -2.4%; in test [6], -19.5%.

In the case of `COc1cc(CC(=O)C(=O)O)ccc1O`, the growth inhibition in test [1] is 0.85%; in test [2], -2.95%; in test [3], 4.35%; in test [4], -14.7%; in test [5], 2.2%; in test [6] it was -1.95%.

For `CSc1ncn(C)c1C(N)=O`, the growth inhibition in test [1] was 0.1%; in test [2] it was 4.25%; in test [3] it was 1.5%; in test [4], -5.2%; in test [5], -3.25%; in test [6] it was 11.2%.

Turning to `NC(Cc1ccc2nc3c4ccccc4c(=O)cc-3oc2c1)C(=O)O` (stereo not drawn), the growth inhibition in test [1] is -23.4%; in test [2] it was -40.9%; in test [3] it was -14.6%; in test [4], 19.3%; in test [5] it was 10.1%; in test [6] it was -13.7%.

Turning to `ClCCCSSCCCCl`, the growth inhibition was 24.1% in test [1]; 21.2% in test [2]; 20.4% in test [3]; -7.95% in test [4]; 14.4% in test [5]; 3.85% in test [6].

Turning to `O=C(Nc1cccc2ccccc12)c1ccc(Cl)cc1Cl`, the growth inhibition in test [1] is 4.15%; in test [2] it was 14.9%; in test [3], 21.5%; in test [4], 1.35%; in test [5], 8.55%; in test [6], 4.65%.

`c1ccc2[nH]c(CSc3nc4ccccc4s3)nc2c1`: the growth inhibition is 10.1% in test [1]; 17.2% in test [2]; 37.5% in test [3]; 33.6% in test [4]; -0.75% in test [5]; 28.6% in test [6].

Regarding `CC1(O)C2CC3CC(C2)CC1C3` (stereo not drawn), the growth inhibition in test [1] was -1.1%; in test [2], -3.1%; in test [3] it was -13.3%; in test [4], -59%; in test [5] it was 13.2%; in test [6], 10.3%.

On to `Cc1ccc(N2CCC(O)C2)cc1` (stereo not drawn), for which the growth inhibition is -19.4% in test [1]; -8.5% in test [2]; -7.05% in test [3]; 4.95% in test [4]; -8.4% in test [5]; -25.9% in test [6].

Regarding `Cc1ccc2nc(-c3ccc(NC(=O)c4ccc(N)cc4)c(S(=O)(=O)O)c3)sc2c1`, the growth inhibition in test [1] was 1.9%; in test [2] it was 4.7%; in test [3], -25.9%; in test [4], -22%; in test [5] it was -16.4%; in test [6], -8.85%.
